Screening data: PubChem BioAssay, National Center for Advancing Translational Sciences (NCATS)
KDM5B inhibitor – inhibitors of human KDM5B histone demethylase; Q9UGL1; Potency, µM (highest dose often 57.7 µM), hits mostly inhibitors; KDM5B demethylase, FDH-coupled NADH fluorescence (FDH is formaldehyde dehydrogenase); actives 2.6% (n = 220,000); active means well fitted inhibition curve with a large enough effect; further: nearly all actives have a fitted effect of over 70% in size
Target sequence (Q9UGL1 whole entry, looked up): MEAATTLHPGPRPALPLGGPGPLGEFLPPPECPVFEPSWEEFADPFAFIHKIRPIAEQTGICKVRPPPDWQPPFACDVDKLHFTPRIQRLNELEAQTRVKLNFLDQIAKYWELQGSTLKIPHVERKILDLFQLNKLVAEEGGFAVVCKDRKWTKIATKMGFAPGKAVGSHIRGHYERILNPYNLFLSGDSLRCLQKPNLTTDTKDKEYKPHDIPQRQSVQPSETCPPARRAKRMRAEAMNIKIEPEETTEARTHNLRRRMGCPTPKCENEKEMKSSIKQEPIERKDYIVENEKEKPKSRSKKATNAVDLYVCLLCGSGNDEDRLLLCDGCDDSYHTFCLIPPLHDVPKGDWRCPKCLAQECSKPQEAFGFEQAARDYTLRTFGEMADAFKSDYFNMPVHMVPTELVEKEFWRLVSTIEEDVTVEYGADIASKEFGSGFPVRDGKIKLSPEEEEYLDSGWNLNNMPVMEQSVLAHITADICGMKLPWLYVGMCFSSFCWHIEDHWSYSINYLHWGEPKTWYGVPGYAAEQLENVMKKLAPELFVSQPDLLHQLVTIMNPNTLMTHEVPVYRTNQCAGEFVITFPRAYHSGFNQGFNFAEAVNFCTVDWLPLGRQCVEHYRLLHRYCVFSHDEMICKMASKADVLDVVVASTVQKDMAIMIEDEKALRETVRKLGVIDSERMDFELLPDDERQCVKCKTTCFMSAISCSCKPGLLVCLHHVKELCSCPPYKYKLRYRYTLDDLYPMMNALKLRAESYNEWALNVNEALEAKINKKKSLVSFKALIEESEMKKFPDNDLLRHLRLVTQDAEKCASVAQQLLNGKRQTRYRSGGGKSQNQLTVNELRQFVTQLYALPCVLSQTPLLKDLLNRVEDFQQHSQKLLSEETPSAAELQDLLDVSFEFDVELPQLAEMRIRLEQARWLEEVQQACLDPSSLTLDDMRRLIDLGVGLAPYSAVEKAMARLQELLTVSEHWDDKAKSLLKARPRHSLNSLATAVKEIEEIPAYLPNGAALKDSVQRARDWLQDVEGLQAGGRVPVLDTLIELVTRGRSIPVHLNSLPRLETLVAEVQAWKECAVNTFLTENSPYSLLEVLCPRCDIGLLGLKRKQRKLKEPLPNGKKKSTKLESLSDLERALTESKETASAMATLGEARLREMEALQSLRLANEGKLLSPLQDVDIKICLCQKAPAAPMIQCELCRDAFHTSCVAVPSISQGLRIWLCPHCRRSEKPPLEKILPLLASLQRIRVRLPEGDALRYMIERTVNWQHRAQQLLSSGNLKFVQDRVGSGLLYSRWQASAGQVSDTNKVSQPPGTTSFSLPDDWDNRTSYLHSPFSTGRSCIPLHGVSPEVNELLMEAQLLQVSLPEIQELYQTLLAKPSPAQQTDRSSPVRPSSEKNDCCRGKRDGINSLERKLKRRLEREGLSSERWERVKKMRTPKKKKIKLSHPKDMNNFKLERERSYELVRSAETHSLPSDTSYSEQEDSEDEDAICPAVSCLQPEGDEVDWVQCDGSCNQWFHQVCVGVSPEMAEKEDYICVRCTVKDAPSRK
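Coupled FDH/NAD⁺ fluorescence readout. KDM5BΔAP 200 nM final; compound titration, 10 min RT preincubation; substrate mix 12.5 µM H3K4me3, 25 µM 2-OG, 50 µM Fe(II), 100 µM ascorbate, 0.25 mM NAD⁺, 0.25 U/mL FDH; ΔRFU over 30 min.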
Of the large screens only hits and unclear results are named; the others gave an inactive call; ! = a repeat was not active. The entries come from a sample that favours hits as a whole.

CCOC(=O)NC(C)c1ccc(OC)cc1 (centres undefined)	none
CN1CCN(c2nccc3c(=O)cc(N(C)C4CCOCC4)oc23)CC1	KDM5B inhibitor 39.8µM
COc1cccc(CNC2CCCc3nc(-c4cccnc4)ncc32)c1 (centres undefined)	none
COc1ccc(-n2cc(CN3CCC(O)CC3)c(-c3cccc(F)c3)n2)cc1	KDM5B inhibitor 28µM
C=CCNC(=O)N[C@H]1CO[C@H]2[C@@H]1OC[C@@H]2Nc1nccc(-c2cccc(F)c2)n1	KDM5B inhibitor 39.8µM
CC(=O)NCC(=O)N1Cc2ccccc2CC2(CCCN2CC2CCNCC2)C1 (centres undefined)	none
O=C(NCC1CCCO1)C1CCN(C(=O)c2ncn3c2COC(c2ccc(F)cc2)C3)CC1 (centres undefined)	none
Cc1ccc(C(=O)N2CCC3(Cc4ccccc4NC3=O)C2)cc1 (centres undefined)	none
COCc1nc2nc(-c3ccccc3)c(-c3ccc(OC)cc3)cc2n1C	KDM5B inhibitor 32µM
O=C(Cn1c(=O)oc2ccccc21)N1CCc2nn(CC3CC3)c(=O)n2CC1	none
CC(C)C(C)NC(=O)CCn1cnc2c1c(=O)n(C)c(=O)n2C (centres undefined)	none
CC(=O)N1CCCN(c2ncnc3c2CN(C2CCNCC2)C(=O)CN3C)CC1	none
Cc1ncoc1C(=O)N1CCC[C@H](n2c(=O)n(C)c3cccnc32)C1	none
COc1ccc(-c2noc(-c3ccc(N4C[C@H]5CC[C@H]4C5)nc3)n2)cc1	KDM5B inhibitor 32µM
O=C(Cn1nc(-c2ccccc2F)ccc1=O)NCc1cccnc1	none
COc1cc(CN2CCN(c3ncnc4[nH]ccc34)CC2CCO)cc(OC)c1 (centres undefined)	none
CCc1c(C)sc(NC(=O)CCCCl)c1C#N	none
Cc1cc(C(=O)OC(C)C(=O)Nc2ccccc2F)c(C)o1 (centres undefined)	none
O=C(NC1CCCC1)c1sc2ccccc2c1Cl	none
O=C(c1cccc(C(F)(F)F)c1)N1CCCC(C(=O)N2CCCCCC2)C1 (centres undefined)	none
CC(=O)N(CCCNC(=O)c1nn(C)c(=O)c2ccccc12)C(C)C	none
Cc1cc(C)c(NC(=O)CCc2ncc(-c3ccccc3)o2)c(C)c1	none
c1ccc(Cn2ncc3c2CCCC3NCc2cscn2)cc1 (centres undefined)	none
CCNC(=O)N[C@H]1CO[C@H]2[C@@H]1OC[C@@H]2Nc1nccc(-c2ccc(-c3ccccc3)cc2)n1	none
CC(C)Cn1nc(C(=O)O)c2c1CCN(C(=O)CC(C)c1ccccc1)C2 (centres undefined)	none
C=C(C)Cn1c(N2CCN(Cc3c(F)cccc3Cl)CC2)nc2c1c(=O)[nH]c(=O)n2C	none
O=C1/C(=C\c2cccs2)Sc2ccccc21	none
O=C(c1cccc(Cl)c1)N1CCCN(c2nc3ncccc3o2)CC1	none
COCCn1ccc2c(C3=CCOCC3)nc(-c3cccc4[nH]ccc34)cc21	KDM5B inhibitor 35.5µM
CN(C)c1ccc(CN2Cc3[nH]cnc3C[C@H]2c2nc(-c3ccccc3)no2)cc1	none
Cc1cccc(OC(C)C(=O)NN)c1 (centres undefined)	none
COc1ccc(N2CCCCS2(=O)=O)cc1S(=O)(=O)NCc1ccncc1	none
CCN(CC)C(=O)[C@@H]1C[C@@H](NC(=O)c2ccn(CC)c(=O)c2)CN1C(C)=O	KDM5B inhibitor 28µM
Cn1c(-c2ccccc2)csc1=N	none
Cn1cc(C(=O)N2CCN(S(=O)(=O)c3cc(F)ccc3F)CC2)c2ccccc21	none
O=C(NCc1ccc2c(c1)OCO2)c1nc(-c2ccc(Cl)cc2Cl)c2ccccn12	KDM5B inhibitor 20µM
Cc1nn2c(NCCN(C)C)cc(C(C)(C)C)nc2c1-c1ccc(F)cc1	none
c1ccc(-c2nc3ncccc3[nH]2)nc1	KDM5B inhibitor 32µM!
Cc1cc(C)cc(C(=O)NC2CCCc3ccccc32)c1 (centres undefined)	none
Cc1cc(=O)n(CC(=O)Nc2cccc(F)c2)c(N(C)Cc2ccccc2)n1	none
COc1ccc(-c2nc3cc(C)ccc3cc2CN2CCCC(O)C2)cc1OC (centres undefined)	none
CC1(CNC(=O)c2ccc3c(c2)OCO3)CCOCC1	none
CNC(=O)c1ccc(CNC(=O)C2CCCC2)cc1	none
COCCNC(=O)c1ccc(CC2CCN(C(=O)CN3CCCCCC3)CC2)cc1	none
Cc1cc(Nc2ccc(F)c(F)c2)n2nc(-c3ccco3)nc2n1	none
CCCS(=O)(=O)N1CCN(C2CCN(CCOC)C2=O)CC1 (centres undefined)	none
CNc1nc(-c2cc(C)n(-c3cc(C)on3)c2C)cs1	none
CCNC(=O)Cn1c(CO)cnc1SCc1ccccc1C	none
CCN(CC)c1cc(CCC(=O)NCCCN2CCOCC2)ccn1	KDM5B inhibitor 25µM
CNC(=O)C1(N2CCC[C@H]2C(=O)NC(C)(C)C)COC1	none
CNC(=O)c1cccc(-c2cnc(Nc3ccncc3)c3c2CCO3)c1	none
COC(=O)c1ccc2nc(CO[C@H]3CN(Cc4ccc5c(c4)OCO5)C[C@H]3F)[nH]c2c1	none
CCOC(=O)CSc1nc2c(c(=O)[nH]c(=O)n2C)n1Cc1ccc(Cl)cc1	none
O=C(CC1CCN(C(=O)C2CCC2)C1)NCc1ccccc1 (centres undefined)	none
Cc1nc2cc(F)ccc2cc1C(=O)N1CCN(c2ccccc2F)CC1	none
CC(C)c1cnc(C2CCCN(C(=O)OC(C)(C)C)C2)[nH]1 (centres undefined)	none
CN1c2cccnc2CN(Cc2ccc(C(F)(F)F)cc2)CC[C@H]1CO	none
O=C(NCCc1cnccn1)[C@H]1CNC[C@@H](C(=O)N2CCOCC2)C1	none
O=C(NC1CCCN(c2cc(-c3ccc(F)cc3)[nH]n2)C1)c1cc(F)ccc1F (centres undefined)	none
O=C(CCc1c[nH]c2ccccc12)NC1(c2ccccc2)CCC1	none
O=S(=O)(c1ccc(F)cc1)n1cc(Cl)cn1	none
Cc1ccc(S(=O)(=O)N2CC[C@H](c3n[nH]c(C)n3)[C@H](NC(=O)CN(C)C)C2)cc1	none
COc1ccc(C(=O)N2CCN(Cc3ccc(=O)n(C)c3)CC2)cn1	none
CCOc1ccc(Nc2nc(N)c(C(=O)c3ccc(OC)c(OC)c3)s2)cc1	none
O=C(Cc1c[nH]c2ccccc12)N1CCc2c(nc(-c3ccc(F)cc3)[nH]c2=O)C1	none
O=C(Nc1cccn2nc(C3CCC3)nc12)c1ccc(F)cc1Cl	none
CCCc1noc(-c2cccn3c(CNC(=O)c4cc(C)ccc4C)nnc23)n1	KDM5B inhibitor 28µM
CC(C)NC(=O)N1CCOc2ccc(CCC(=O)NCCCN3CCOCC3)cc2C1	none
O=C1CC(/C=C/c2ccccc2)Cc2nc(N3CCCC3)ncc21 (centres undefined)	none
COc1cccc(N2CCN(c3nc(C(=O)NCc4cccnc4)cs3)CC2)c1	none
OC1(CNc2cc(C(F)(F)F)nc(N3CCCC3)n2)CCCNCC1 (centres undefined)	KDM5B inhibitor 25.1µM
COc1cc(Cl)c(NC(=O)Cc2coc3cc(C)c(C)cc23)cc1OC	none
CN(CC(=O)N1CCc2ccccc2C1)S(=O)(=O)c1ccc(Cl)cc1	none
O=c1oc2ccccc2cc1S(=O)(=O)N1CCc2ccccc2C1	none
COc1cc(C2C3CCCCC3(O)CCN2Cc2ccc(Cl)cc2)ccc1O (centres undefined)	none
CC1(c2ccccc2)N(Cc2cccnc2)C(=O)OC12CCN(Cc1ccc3c(c1)CCO3)CC2 (centres undefined)	none
O=C(c1nnc(CNc2ccccn2)n1-c1cccnc1)N1CCC[C@@H]1C(c1ccccc1)c1ccccc1	KDM5B inhibitor 13µM
